The full list was thinned out, with hits kept by preference.
PTK2B oligo ant – antagonists of Pyk2 self-association, primary screen, Q293 cells, FERM NanoBiT luminescence, HTS; Protein-tyrosine kinase 2-beta (Homo sapiens), Q14289; AID 1347419, 2020; z-score (the deposit names both 25 µM and 10 µM); hits give low values; hit rate 0.83% among 99,000;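 active means Z-score of -3 or lower, scaled per plate to the spread of control and sample wells; inactive means z-score above -3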;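 further: negative z-score means lost luminescence so less FERM oligomerization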
D1 mod – D1 CRE-luciferase signal change, two-sided – cell-based, HEK293 D1, dopamine EC30, D1 allosteric modulator project, primary screen; D(1A) dopamine receptor (Homo sapiens), P21728; dopamine EC30 potentiation; actives deviate in either direction; B-score at 10 µM; hit rate 5.9% among 58,000;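 active means luminescence count or its row- and column-corrected plate score outside the 99.7% band of the plate's sample wells, on either side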
Target sequence (P21728 whole entry, looked up): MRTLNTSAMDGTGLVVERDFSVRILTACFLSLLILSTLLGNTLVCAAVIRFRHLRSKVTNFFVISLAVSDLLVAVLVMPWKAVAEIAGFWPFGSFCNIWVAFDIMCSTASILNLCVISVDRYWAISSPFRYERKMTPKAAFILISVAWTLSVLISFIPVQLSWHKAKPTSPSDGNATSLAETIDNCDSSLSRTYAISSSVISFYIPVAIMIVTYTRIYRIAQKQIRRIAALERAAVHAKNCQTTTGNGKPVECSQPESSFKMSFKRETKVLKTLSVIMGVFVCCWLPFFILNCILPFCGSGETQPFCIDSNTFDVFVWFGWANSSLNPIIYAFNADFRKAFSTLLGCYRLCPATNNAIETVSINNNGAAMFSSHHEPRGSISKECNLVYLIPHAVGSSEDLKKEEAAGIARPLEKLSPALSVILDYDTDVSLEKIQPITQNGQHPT
FAK inh – FAK kinase inhibitors, primary screen, biochemical; Focal adhesion kinase 1 (Homo sapiens), Q05397; biochemical FAK kinase activity assay; inhibition, %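 (tested at 7 µM)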; hit rate 0.84% among 97,000; AID 727, 2007; in the data active means inhibition above about 19%
CD11b adhes inh – inhibitors of CD11b/CD18 adhesion to fibrinogen, primary screen, K562 cells, luminescence; Integrin beta-2 (Homo sapiens) + Integrin alpha-M (Homo sapiens), P05107+P11215; ATPlite luminescence; Mn2+ added to activate the integrin; inhibition, % at 10 µM; hit rate 0.54% among 93,000; AID 1497, 2009;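 active means primary inhibition of 50% or more at 10 µM, then 40% or more on retest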
hDAT+cocaine – changed hDAT dopamine uptake under cocaine IC80, either direction, primary screen, cocaine antagonist project, cell-based, LLC-PK1 hDAT, [14C]-dopamine uptake, MLSMR | hit rate 1.3% among 110,000 | B-score at 10 µM | Sodium-dependent dopamine transporter (Homo sapiens), Q01959 | LLC-PK1 hDAT cells, [14C]-dopamine uptake with cocaine IC80; actives deviate in either direction | AID 449768, 2010;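 active means Z score or B-score, a plate-position-corrected score, falls beyond the plate's 99.7% confidence bounds, in either direction; inactive means both scores lie inside the 99.7% bounds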
Mac1 fbg enh – enhancers of CD11b/CD18 adhesion to fibrinogen, primary screen, K562 cells, luminescence; Integrin beta-2 (Homo sapiens) + Integrin alpha-M (Homo sapiens), P05107+P11215; ATPlite luminescence; activation, % at 10 µM; hit rate 0.07% among 93,000;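 active means 10 µM primary screen giving 50% or more activity, confirmed by 40% or more on retest at that dose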
Hits are given with their value; i = inactive; nt = not tested or not shown.

SMILES | PTK2B oligo ant | D1 mod | FAK inh | CD11b adhes inh | hDAT+cocaine | Mac1 fbg enh
O=C(c1ccco1)N1CCN(C(=O)c2cccc3c2C(=O)N(C2CCCCC2)C3)CC1 | nt | -3.39 | nt | nt | nt | nt
Cc1ccc(S(=O)(=O)Cc2ccc(C(=O)NCCCN3CCCC3=O)o2)cc1 | i | -3.33 | i | i | i | i
Fc1ccc(NC(=S)Nc2ccccc2OC(F)F)cc1Cl | nt | nt | nt | 101 | nt | i
O=c1c2ccccc2sc2nc(C3CCCCC3)n(Cc3ccco3)c(=O)c12 | i | i | nt | i | nt | i
CC(Nc1ccc(Br)cn1)c1cc(Cl)ccc1O (configuration not stated) | -3.5 | i | i | i | nt | i
CC(C)Oc1ccc(C2CC(=O)NC3=C2C(=O)CCC3)cc1 (configuration not stated) | i | -5.4 | i | nt | i | nt
CC(C)n1nc(C(=O)OCC(=O)c2c[nH]c3ccccc23)c2ccccc2c1=O | -3.6 | nt | i | i | i | i
O=C1c2ccccc2C(=O)N1CSc1nnc2c3ccccc3n(CCc3ccccc3)c2n1 | i | nt | i | i | i | i
COc1ccc(Oc2cn[nH]c2-c2ccc(O)cc2O)cc1 | -3.5 | nt | i | i | i | i
Cc1cc(OCC(=O)Nc2ccncc2)cc(C)c1Br | i | nt | i | 84.2 | i | i
CC(C)c1ccc(C(=O)CSc2n[nH]c(-c3ccncc3)n2)cc1 | i | nt | i | i | i | i
CCCC[C@@H]1CNC(=O)C(=O)N1CCc1cccc2ccccc12 | nt | nt | nt | nt | i | nt
CCOC(=O)N1CCC(N2C(=O)c3ccccc3C2Nc2c(C)cccc2C)CC1 (configuration not stated) | nt | nt | i | i | nt | i
C=CCC(NCc1ccco1)c1ccc(OC)cc1OC (configuration not stated) | nt | i | i | i | i | i
CCOc1ccc(N=c2scc(-c3ccccc3)n2CCO)cc1 | i | nt | i | i | i | i
O=C(NCCN1CCOCC1)NC1(C(F)(F)F)Oc2ccccc2O1 | i | i | i | i | i | i
COc1ccc2nc(NC(=O)CN(C)S(=O)(=O)c3cccs3)sc2c1 | i | nt | i | i | i | i
O=C(O)CC(C(=O)O)N1C(=O)/C(=C/c2ccc(-c3nc4ccccc4s3)o2)SC1=S (configuration not stated) | i | nt | i | i | nt | i
COC(=O)C1=C(N)N(c2ccccc2C(F)(F)F)C2=C(C(=O)CCC2)C1c1ccc2c(c1)OCO2 (configuration not stated) | -4.31 | nt | i | i | i | i
CCOC(=O)CCN(Cc1sccc1C)S(=O)(=O)c1ccc(F)cc1 | i | nt | i | i | 3.79 | i
COc1ccc(S(=O)(=O)N2Cc3ccccc3CC2C(=O)Nc2nccs2)cc1 (configuration not stated) | i | nt | i | nt | i | nt
CCOC(=O)c1c(NC(=O)c2ccc(Cl)cc2)csc1C | nt | nt | nt | i | nt | i
Cc1ccc(S(=O)(=O)/N=C(\CSC(N)=O)Nc2ccccc2)cc1 | i | nt | i | i | i | i
c1ccc(-c2nc(N3CCCCCC3)c3ccccc3n2)nc1 | i | i | i | i | 2.05 | i
CCOC(=O)C1=C(c2ccccc2)NC(SCC(=O)Nc2ccc(C)cc2)=C(C#N)C1c1ccco1 (configuration not stated) | -4.3 | i | i | i | i | i
SMILES | PTK2B oligo ant | D1 mod | FAK inh | CD11b adhes inh | hDAT+cocaine | Mac1 fbg enh
NS(=O)(=O)c1ccc(NC(=O)C2COc3ccccc3O2)cc1 (configuration not stated) | nt | nt | i | i | i | i
CN1CCN(CCCC(=O)c2ccc(F)cc2)CC1 | i | i | i | i | i | i
Cc1ccc(CNn2cnnc2SCC(=O)NC(C)(C)C)cc1 | i | i | i | i | 2.2 | i
FC(F)(F)c1nc(N2CCCC2)ncc1-c1nnnn1-c1ccc(Cl)cc1 | i | nt | i | 55.0 | i | i
Cc1noc(C)c1CSc1nc2ccccc2nc1NS(=O)(=O)c1ccc(Cl)cc1 | i | i | i | 97.8 | i | i
CCc1ccc(C(=O)Nc2nnn(CC)n2)cc1 | i | -4.5 | i | i | i | i
COC(=O)C(C(C)=O)C1=C/C(=N\S(=O)(=O)c2ccc(C)cc2)c2ccccc2C1=O (configuration not stated) | i | nt | i | 65.9 | i | i
Cc1ccc(S(=O)(=O)C(C#N)c2nc3ccccc3nc2N2CCCCC2)cc1 (configuration not stated) | nt | i | nt | i | nt | i
Cc1nc(Nc2nc3ccccc3o2)nc2c1CCC2 | i | -6.1 | i | i | i | i
Cc1c(-n2cc(C(=O)c3cc(Br)ccc3O)cc(C#N)c2=O)c(=O)n(-c2ccccc2)n1C | i | nt | i | i | i | i
CC(C)N(Cc1nc(-c2ccccc2)no1)C(=O)CCCN1C(=O)c2ccccc2C1=O | i | i | i | i | 2.4 | i
O=C(c1ccc(C(=O)N2CCCc3ccccc32)s1)N1CCCc2ccccc21 | -3.3 | nt | i | nt | i | nt
COc1cccc(NC(=O)N2CCN(Cc3nc4ccccc4c(=O)[nH]3)CC2)c1 | nt | i | nt | nt | nt | nt
CCCCCCC(=O)N1C/C=C\C(c2ccc(OC)cc2)N(Cc2ccc(F)cc2)C(=O)[C@H]1Cc1ccccc1 (some centres not stated) | nt | nt | nt | nt | i | nt
COc1ccc(C)cc1-n1nnnc1SCC1CCCCO1 (configuration not stated) | i | i | i | i | i | i
CC1CC(N(C(=O)c2ccccc2Cl)c2ccccc2)c2ccccc2N1 (configuration not stated) | -3.6 | nt | i | i | nt | i
Cc1cc(NS(=O)(=O)c2ccc(NC(=O)c3ccco3)cc2)no1 | i | i | i | i | 2.7 | i
CS(=O)(=O)N(CCC(=O)O)Cc1ccccc1 | i | i | i | i | i | i
CCc1nnc(NC(=O)CSc2nnc(-c3ccccc3O)n2CC)s1 | i | nt | i | i | i | i
CCCNC(=O)NC(=O)CSc1nc2cc(C(=O)OC)ccc2c(=O)n1-c1ccccc1 | -3.1 | nt | i | i | i | i
CCOc1ccc(Br)cc1/C(C)=N\NC1=NCCN1 | i | nt | i | 84.4 | i | i
COc1ccc(C2CC(C(F)(F)F)n3nc(C(=O)NCc4c(C)nn(C)c4C)c(Cl)c3N2)cc1 (configuration not stated) | i | -3.1 | nt | i | i | i
CCCN1C=CC(=C2C(=O)c3ccccc3C2=O)C=C1 | i | -5.69 | nt | 94.9 | i | i
CC1CN(C(=O)COc2ncnc3ccccc23)CC(C)O1 (configuration not stated) | i | nt | i | i | i | i

Bioassay records as filed in PubChem.
